High-throughput results: PubChem, National Center for Advancing Translational Sciences (NCATS)
mIDH1 inhibitor: inhibitors of human mutant IDH1 R132H; Potency, µM (series often up to 76.6 µM), actives largely listed as inhibitors; O75874; IDH1-R132H enzyme, NADPH consumption, diaphorase/resazurin fluorescence; actives 0.093% (n = 390,000); further: nearly all actives have a fitted effect of over 65% in size
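IDH1-R132H (0.5 ug/mL) preincubated 30 min with compound, then NADPH (0.016 mM) and alpha-KG (2 mM) added; 80 min at RT, pH 7.5. Remaining NADPH coupled via diaphorase/resazurin to fluorescence (540/590 nm); concentration-response curves normalized to no-enzyme control.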
PKM2 act: increases activity of human pyruvate kinase M2. P14618. purified PKM2, Kinase-Glo ATP luminescence, activation; response scale: 0% is enzyme alone, no compound. Potency, µM (titrated, usually from 57.5 µM), most hits filed as activators. actives 0.34% (n = 260,000); further: nearly all actives have a fitted effect of over 55% in size
Target sequence (P14618 whole entry, looked up): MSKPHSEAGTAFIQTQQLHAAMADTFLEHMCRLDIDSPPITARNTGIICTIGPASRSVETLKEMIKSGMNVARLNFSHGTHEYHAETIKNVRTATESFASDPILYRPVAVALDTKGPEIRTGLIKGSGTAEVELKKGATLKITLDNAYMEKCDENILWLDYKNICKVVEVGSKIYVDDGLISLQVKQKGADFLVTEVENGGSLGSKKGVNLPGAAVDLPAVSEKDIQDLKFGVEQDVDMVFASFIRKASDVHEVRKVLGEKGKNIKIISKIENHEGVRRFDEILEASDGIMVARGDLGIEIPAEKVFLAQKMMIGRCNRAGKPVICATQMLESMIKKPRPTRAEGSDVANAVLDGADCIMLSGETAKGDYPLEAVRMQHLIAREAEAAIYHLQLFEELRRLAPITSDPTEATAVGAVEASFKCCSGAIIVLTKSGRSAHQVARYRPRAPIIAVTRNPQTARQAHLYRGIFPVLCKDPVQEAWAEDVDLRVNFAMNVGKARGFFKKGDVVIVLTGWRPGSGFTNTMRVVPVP
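Kinase-Glo luminescence reports ATP generated from ADP (0.1 mM) and PEP (0.5 mM) by purified hPK-M2 after 1 h at room temperature, pH 7.2 imidazole buffer; intermediate enzyme activity allows detecting inhibitors and activators.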
TrxR1 inh: inhibitors of rat thioredoxin reductase 1; actives 1% (n = 390,000); Potency, µM (top dose mostly 114 µM), most hits filed as inhibitors; recombinant rTrxR1, NADPH fluorescence consumption, selenite substrate; O89049; AID 588453; further: nearly all actives have a fitted effect of over 65% in size
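Rat TrxR1 (90 nM in the dispensed reagent) was pre-reduced with 400 uM NADPH for 5 min at room temperature, then incubated with compound for 15 min. After 400 uM selenite was added, NADPH fluorescence (Ex 340/Em 450 nm) was followed for 8 min.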
TrxR1 substrate: substrates of rat thioredoxin reductase 1. actives 0.01% (n = 390,000). O89049. purified TrxR1 substrate turnover, NADPH consumption readout. Potency, µM (titrated, usually from 114 µM); further: nearly all actives have a fitted effect of over 50% in size
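Rat TrxR1, dispensed at 90 nM, was prereduced with 400 uM NADPH (final) for 5 min at ~22 deg C, then incubated with compound 15 min before 400 uM selenite. A first-read NADPH fluorescence drop versus no-compound background flagged substrates.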
GLS inhibitor: glutaminase GLS (human) inhibition | O94925 | actives 0.21% (n = 410,000) | GLS enzymatic activity, qHTS titration | Potency, µM (highest dose often 45.5 µM), usual class: inhibitors
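hKGA in 45 mM KH2PO4 pH 8.2, 0.02% Tween-20 with pin-transferred compounds; 1 mM L-glutamine (stock) plus glutamate oxidase/HRP/Amplex Red coupling added. Fluorescence read initially and after 30 min at RT.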
LDHA inh: LDHA (human) enzyme inhibition. P00338. purified LDHA, NADH/diaphorase-resazurin fluorescence; hits give low values. activity change, % (values are at about 110 or 230 µM). actives 0.15% (n = 480,000). AID 1347041; in the data active means activity change below about -30%; inconclusive means mostly about -25% to -30%
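Enzyme activity of human lactate dehydrogenase 5 (2 nM; 0.06 mM NADH, 0.2 mM pyruvate, 5 min, RT) is measured via a resazurin/diaphorase fluorescence readout of residual NADH.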
Numbers stand for hits; – = inactive; ? = inconclusive; · = no result shown; ! = not active in a repeat; [ ] = dose if it differs, or a comment. Sampled rows, rich in hits. Any-hit rate of the full collection: about 1.4%. Unless noted, the call rests on the fitted dose curve; in most records, active means well fitted curve in the direction sought with a large enough effect; inconclusive means small, poorly fitted or top-dose-only effect, or another doubt; inactive means no such curve, though single readings can be large; an effect the other way counts as inactive or inconclusive.

SMILES	mIDH1 inhibitor	PKM2 act	TrxR1 inh	TrxR1 substrate	GLS inhibitor	LDHA inh
C[N+]1(Cc2c(Cl)cccc2Cl)CCN(/C=C/C(=O)C(F)(F)F)CC1	·	·	·	·	·	–
COc1cccc(NC(=S)NC(=O)/C=C/c2ccco2)c1	–	–[11.5 µM]	–	–	–	–
O=C(NC1CCCCC1)c1cnn2c(C(F)(F)F)cc(-c3ccco3)nc12	–	–	3.5µM	–	–	–
O=C(O)CC1CCC(=C(Cl)Cl)C1 (stereo not given)	–	–	1µM	–	–	–
O=C(N/N=C\c1ccco1)c1cncc(Br)c1	·	–	·	·	·	·
COc1cccc(OCc2cc(C3Nc4ccccc4C(=O)N3Cc3ccccc3)ccc2OC)c1 (stereo not given)	·	·	–	–	·	–
COc1ccc(CN(C)C(=O)NCc2ccc(S(=O)(=O)N3CCCCC3)cc2)cc1	·	·	·	·	·	–
COc1cccc(C(=O)NC2CC3CCCC(C2)N3CC(=O)Nc2ccc(N(C)C)cc2)c1 (stereo not given)	–	–	–	–	–	–
O=C(NC(Cc1ccccc1)c1ccccc1)C1CCCO1 (stereo not given)	·	·	·	·	·	–
O=C(N/N=C/c1ccc(N2CCOCC2)o1)c1cccc(C(F)(F)F)c1	–	–	7.08µM	–	?	–
O=C(NN=Cc1c(F)c(F)c(F)c(F)c1F)c1ccc(NS(=O)(=O)c2cccs2)cc1	–	·	–	–	–	–
CNc1ccc(Br)cc(C(=O)/C=C/c2ccc3c(c2)OCO3)c1=O	–	–	14µM	–	–	–
COc1ccc(S(=O)(=O)Nc2ccc(-n3cccc3)cc2)cc1	–	10µM	–	–	–	–
CC(C)Oc1ccc(C(=O)CCN2CCOCC2)cc1	–	·	3.5µM	–	–	–
Cc1ccc(-c2noc(CCn3c(=O)[nH]c4cc5c(cc4c3=O)OCO5)n2)cc1	·	·	·	·	·	–
Cc1ccc(/C=C2\C(=O)NC(=O)N2C)o1	–	–	50µM	–	–	–
CCN1CCN(Cc2cccc(Oc3ccccc3)c2)CC1	–	–	–	–	–	-32
CNC(=O)c1c(C)[nH]c(=S)c(C#N)c1-c1ccco1	–	–	13µM	–	–	–
O=Cc1cccn1-c1ccc(I)cc1	·	·	·	·	·	–
CNc1ccc(Br)cc(C(=O)/C=C/c2cc(OC)ccc2OC)c1=O	–	–	35µM	–	–	–
COc1ccc(/C=C2\N=C(C)OC2=O)cc1OC(C)=O	–	·	44.7µM	–	–	–
O=C(NC1CCCC1)c1ccc2nc(-c3ccco3)c(-c3ccco3)nc2c1	–	–	3.2µM	–	?	–
CC(=O)Oc1ccc(-c2cc3ccc(OC(C)=O)cc3oc2=O)cc1	–	·	–	–	–	–
O=C(CSc1cccc2cccnc12)Nc1ccc(S(=O)(=O)N2CCOCC2)cc1	–	25.1µM	–	–	–	–
O=C(O)CCC(=O)Nc1ccc(Cc2ccc(NC(=O)CCC(=O)O)c(O)c2)cc1O	–	–	–	–	1.41µM	–
SMILES	mIDH1 inhibitor	PKM2 act	TrxR1 inh	TrxR1 substrate	GLS inhibitor	LDHA inh
CCc1ccc(NCc2cc3cc4c(cc3n(CC(=O)Nc3cccc(OC)c3)c2=O)OCO4)cc1	–	·	–	–	10µM	–
Cc1ccc2nc(-c3ccc(C)o3)c(Nc3ccccc3)n2c1	·	·	17.8µM	–	·	–
N#C/C(=C\c1ccc(-c2cccc(C(F)(F)F)c2)o1)c1nc2ccccc2[nH]1	·	·	·	·	·	–
c1csc(CNCCCN2CCOCC2)c1	–	–	–	–	–	–
CN(Cc1ccccc1)Cc1nc2c(c(=O)n(C)c(=O)n2C)n1CCc1ccccc1	–	·	–	–	–	-30.8!
CCc1nc2ccccc2n1Cc1cc(=O)n2cc(C)ccc2n1	–	15.8µM	–	–	–	–
CCC(=O)Nc1cccc(-c2cnc3ccccc3n2)c1	–	–	–	–	–	–
Cc1ccc(C(=O)/C(C#N)=C/c2ccccc2OCc2ccc(Br)cc2)cc1	·	·	·	·	·	–
Cc1ccc(/C=C2\C(=O)Nc3ccccc32)o1	–	–	18µM	–	–	–
O=C(Cc1ccc2c(c1)CCC2)NC(c1ccc(F)cc1)c1cccs1 (stereo not given)	·	·	·	·	·	–
COc1ccc(C2/C(=C(\O)c3ccc(F)cc3)C(=O)C(=O)N2c2cc(C)on2)cc1OC (stereo not given)	·	·	·	·	·	–
CC1(C)CC(=O)C=C(NC2=CC3OC(c4ccccc4)OCC3OC2=O)C1 (stereo not given)	–	–	15.8µM	–	–	–
C#CC(=O)N(c1ccc(OC)c(OC)c1)C(C(=O)NC1CCCC1)c1cccs1 (stereo not given)	–	–	3.2µM	–	–	–
O=C(O)CC1=C(O)C(=O)N(c2ccccc2)C1c1ccc(Br)cc1 (stereo not given)	–	–	?	–	–	–
Cc1cccnc1NCc1ccc(O)c2ncccc12	–	–	?	–	–	–
COc1cc(OC)c2c(C)c(CC(=O)NCCN3CCOCC3)c(=O)oc2c1	·	·	·	·	·	–
COc1ccc(NC(=O)CCN2CCN(S(=O)(=O)c3ccc(C(C)C)cc3)CC2)cc1	–	–	–	–	?	–
COc1ccc(C)cc1NC(=O)CCc1ncc(-c2ccc(C)cc2)o1	·	·	·	·	·	–
CC1CCCCN1C(=O)CN1CCC(c2cc3ccccc3[nH]2)CC1 (stereo not given)	·	·	·	·	·	–
CCN(CC)c1ccc(/C=N/N2CCOCC2)c(O)c1	–	–	–	–	12.6µM	–
C=CCn1c(NCCCOC)nc2c1c(=O)[nH]c(=O)n2C	·	·	·	·	·	-34.5
CN1C(=CC=C2C=C(I)C(=O)C(I)=C2)C(C)(C)c2ccccc21	46µM	–	–	–	–	–
OC(C[n+]1c(Cl)ccc2ccccc21)c1ccccc1 (stereo not given)	·	·	39.8µM	–	·	·
CCOC(=O)CNC(=O)CSc1cn(CC(=O)N2CCCC2)c2ccccc12	·	·	·	·	·	–
O=c1oc2cc(O)ccc2c2ccccc12	–	–	–	–	–	–
SMILES	mIDH1 inhibitor	PKM2 act	TrxR1 inh	TrxR1 substrate	GLS inhibitor	LDHA inh
CCOC(=O)/C=C/C(=O)Nc1cccc([N+](=O)[O-])c1	–	–	4µM	–	?	–
O=C1COc2ccc(S(=O)(=O)N3CCc4ccccc43)cc2N1	–	14.1µM	–	–	–	–
COc1ccccc1-n1c(SCC(=O)N(C)C)nnc1-c1ccco1	–	·	–	–	–	–
O=C(CN1CCN(C(=O)c2cccnc2SC(F)F)CC1)Nc1ccccc1Cl	·	·	·	·	·	–
O=C(CC(C(=O)O)c1ccc(Cl)cc1)c1ccccc1 (stereo not given)	–	–	–	–	–	–
CCOC(=O)c1cccc(NC(=O)/C=C/c2cccc([N+](=O)[O-])c2)c1	–	–	–	–	–	–
COc1ccccc1-n1c(SCC(=O)NC(C)(C)C)nnc1-c1ccco1	–	–	8.9µM	–	–	–
Cc1c(C)c2cc(Cl)c(OCc3nn[nH]n3)cc2oc1=O	–	28.2µM	–	–	–	–
O=C(Nc1ccc2oc(-c3cccnc3)nc2c1)c1ccco1	–	–	?	–	–	–
CN(C)CCN(Cc1ccccc1)S(=O)(=O)c1ccc(-c2ccc(=O)[nH]n2)s1	–	·	39.8µM	–	–	–
